According to PubChem BioAssay (NCI):
Values joined by “and” are separate entries in the source; they are usually repeats but may differ in a detail not shown here. Equal values may be shown once. This is part of a sample that, as a whole, favours compounds with a hit. Of some 83,000 tested, about 20% had one in any assay.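 Note: values are percent growth. 100 is the growth of untreated cells, values between 100 and 0 indicate rising inhibition; between -100 and 0 indicates cell death.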 Active and inactive are the calls of the source. The calls were made as follows: active = growth percent below 10; inactive = the rest.

Columns and labels:
Assay in all cases: NCI-60 one-dose screen, 48 h (100 = growth as untreated, 0 = no growth, -100 = all killed)
Conditions in all cases: 10 µM unless noted
[1] = test system: NCI-H23 lung
[2] = test system: NCI-H226 lung
[3] = test system: NCI-H322M lung
[4] = test system: HOP-62 NSCLC
[5] = test system: NCI-H460 lung
[6] = test system: HOP-92 NSCLC
[7] = test system: NCI-H522 lung
[8] = test system: A549/ATCC NSCLC
[9] = test system: 786-0 renal
[10] = test system: COLO 205 colon
[11] = test system: DU-145 prostate
[12] = test system: K-562 leukemia
[13] = test system: MALME-3M melanoma
[14] = test system: MDA-MB-231 breast
[15] = test system: RXF 393 renal
[16] = test system: SF-268 CNS
[17] = test system: SF-295 CNS
[18] = test system: SF-539 CNS
[19] = test system: UACC-257 melanoma
[20] = test system: M14 melanoma

CCCCOC1NC(=O)NC(=O)C1(F)C(=O)OCC (stereo not given)
growth [1]: 79.6% (inactive) and 55.9% (inactive) | growth [2]: 101% (inactive) and 102% (inactive) | growth [3]: 74% (inactive) and 67.9% (inactive) | growth [4]: 76.9% (inactive) and 43.3% (inactive) | growth [5]: 47.2% (inactive) and 25.6% (inactive) | growth [6]: 67.6% (inactive) and 85.6% (inactive) | growth [7]: 80.1% (inactive) | growth [8]: 48.8% (inactive) and 46.3% (inactive) | growth [9]: 93% (inactive) and 67.6% (inactive) | growth [10]: 61.7% (inactive) and 53.9% (inactive) | growth [11]: 73% (inactive) and 51.5% (inactive) | growth [12]: 88.1% (inactive) and 57.4% (inactive) | growth [13]: 65.7% (inactive) and 65.1% (inactive) | growth [14]: 92.8% (inactive) and 75% (inactive) | growth [15]: 98.1% (inactive) and 82.7% (inactive) | growth [16]: 98.8% (inactive) and 83.1% (inactive) | growth [17]: 94.1% (inactive) and 93.7% (inactive) | growth [18]: 11.3% (inactive) and 5.65% (active) | growth [19]: 77.2% (inactive) | growth [20]: 71.4% (inactive) and 71.3% (inactive)

O=c1[nH]c(=O)n(C2OC(CO)C(O)C2O)cc1I (stereo not given)
growth [1]: 104% (inactive) and 108% (inactive) | growth [2]: 91.8% (inactive) and 117% (inactive) | growth [3]: 100% (inactive) and 102% (inactive) | growth [4]: 101% (inactive) and 96.4% (inactive) | growth [5]: 116% (inactive) and 125% (inactive) | growth [6]: 77.7% (inactive) | growth [7]: 80.5% (inactive) and 112% (inactive) | growth [8]: 96.3% (inactive) and 100% (inactive) | growth [9]: 105% (inactive) and 108% (inactive) | growth [10]: 114% (inactive) and 102% (inactive) | growth [11]: 117% (inactive) and 112% (inactive) | growth [12]: 95.1% (inactive) and 128% (inactive) | growth [13]: 100% (inactive) and 107% (inactive) | growth [14]: 109% (inactive) and 111% (inactive) | growth [15]: 114% (inactive) and 123% (inactive) | growth [16]: 102% (inactive) and 112% (inactive) | growth [17]: 125% (inactive) and 102% (inactive) | growth [18]: 105% (inactive) and 102% (inactive) | growth [19]: 97.3% (inactive) and 101% (inactive) | growth [20]: 104% (inactive) and 90.5% (inactive)

COc1ccc(/C=N/NC(N)=S)cc1
growth [1]: 89.2% (inactive) | growth [2]: 105% (inactive) | growth [3]: 103% (inactive) | growth [4]: 93.4% (inactive) | growth [5]: 103% (inactive) | growth [6]: 68.4% (inactive) | growth [7]: 89.4% (inactive) | growth [8]: 82.1% (inactive) | growth [9]: 98.3% (inactive) | growth [10]: 106% (inactive) | growth [11]: 110% (inactive) | growth [12]: 106% (inactive) | growth [13]: 94.4% (inactive) | growth [14]: 101% (inactive) | growth [15]: 95.8% (inactive) | growth [16]: 104% (inactive) | growth [17]: 106% (inactive) | growth [18]: 103% (inactive) | growth [19]: 102% (inactive) | growth [20]: 96.3% (inactive)

COC(=O)C(Cc1cn(C(C)=O)c2ccccc12)P(=O)(OC)OC (stereo not given)
growth [1]: 98.5% (inactive) | growth [2]: 91.5% (inactive) | growth [3]: 101% (inactive) | growth [4]: 93.3% (inactive) | growth [5]: 98.1% (inactive) | growth [6]: 98.8% (inactive) | growth [7]: 103% (inactive) | growth [8]: 106% (inactive) | growth [9]: 105% (inactive) | growth [10]: 105% (inactive) | growth [11]: 109% (inactive) | growth [12]: 102% (inactive) | growth [13]: 96.1% (inactive) | growth [14]: 97.9% (inactive) | growth [15]: 116% (inactive) | growth [16]: 96.3% (inactive) | growth [17]: 97.1% (inactive) | growth [18]: 97.3% (inactive) | growth [19]: 110% (inactive) | growth [20]: 91.9% (inactive)

COc1cc(NCCCCCNC(C)C)c2ncccc2c1
growth [1]: 104% (inactive) and 90.3% (inactive) | growth [2]: 90.5% (inactive) and 94% (inactive) | growth [3]: 82.7% (inactive) and 104% (inactive) | growth [4]: 87.3% (inactive) and 92.5% (inactive) | growth [5]: 103% (inactive) and 117% (inactive) | growth [6]: 82.5% (inactive) | growth [7]: 92.2% (inactive) and 42% (inactive) | growth [8]: 101% (inactive) and 94.7% (inactive) | growth [9]: 94.4% (inactive) and 89.3% (inactive) | growth [10]: 91.7% (inactive) and 87.9% (inactive) | growth [11]: 111% (inactive) | growth [12]: 91.1% (inactive) and 104% (inactive) | growth [13]: 99.6% (inactive) and 125% (inactive) | growth [14]: 89% (inactive) and 93.1% (inactive) | growth [15]: 90.9% (inactive) and 92.6% (inactive) | growth [16]: 93.5% (inactive) | growth [17]: 104% (inactive) and 102% (inactive) | growth [18]: 91.9% (inactive) and 78.1% (inactive) | growth [19]: 113% (inactive) and 80.2% (inactive) | growth [20]: 96.9% (inactive) and 90.2% (inactive)

O=P(O)(O)OC1C(OP(=O)(O)O)C(OP(=O)(O)O)C(OP(=O)(O)O)C(OP(=O)(O)O)C1OP(=O)(O)O.[Cu+2] (stereo not given)
growth [1]: 93.3% (inactive) | growth [2]: 98.8% (inactive) | growth [3]: 106% (inactive) | growth [4]: 114% (inactive) | growth [5]: 84.2% (inactive) | growth [6]: 106% (inactive) | growth [7]: 101% (inactive) | growth [8]: 64.1% (inactive) | growth [9]: 114% (inactive) | growth [10]: 111% (inactive) | growth [11]: 104% (inactive) | growth [12]: 94.7% (inactive) | growth [13]: 93.4% (inactive) | growth [14]: 80.7% (inactive) | growth [15]: 125% (inactive) | growth [16]: 125% (inactive) | growth [17]: 91% (inactive) | growth [18]: 72% (inactive) | growth [19]: 80.2% (inactive) | growth [20]: 102% (inactive)
